Inconclusive results are not listed. Where a call stands in place of a potency, no number is given. Calls of active or inactive are those of the source. Calls come from the whole dose curve; as a rule, active = well fitted inhibition curve with a large enough effect; inconclusive = small, poorly fitted or top-dose-only effect; inactive = flat fitted curve, though single readings scatter.
Test system: Zika virus NS2B-NS3 protease
Experiment: Primary screen GU AMC qHTS for Zika virus inhibitors (AID 1347154); note: nearly all actives have a fitted effect of over 70% in size
Conditions: Zika NS2B-NS3 unlinked protease, AMC fluorogenic substrate; series mostly up to 54.1 µM
Method in brief: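 Unlinked Zika NS2B hydrophilic domain–NS3 protease complex at 25 nM in 10 mM Tris-HCl pH 8.0, 0.01% Tween 20, with an AMC peptide substrate. Fluorescence change (340/450 nm) over 15 min at room temperature, normalized to controls, fitted to 4-parameter Hill.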

Compound	Potency
CC(C)C(=O)Nc1cccc(C2CN3CCSC3=N2)c1 (configuration not stated)	inactive
COc1cc2c(cc1OC)C(=O)CC2	inactive
CC(=O)N1CCN(c2ccc(O)cc2)CC1	inactive
OCc1c[nH]c2ccccc12	inactive
O=C(O)c1cn(C2CC2)c2cc(Cl)c(F)cc2c1=O	inactive
C[C@@H]1C[C@H]2[C@@H]3CCC4=CC(=O)C=C[C@]4(C)[C@@]3(F)[C@@H](O)C[C@]2(C)[C@@]1(O)C(=O)COC(=O)c1ccncc1	inactive
CC(C)C(C)(C)C(C)(C)C(C)(C)S	inactive
NC(=O)NS(=O)(=O)c1ccc(Cl)cc1	inactive
COc1cc(C=O)ccc1O	inactive
OCCCc1ccccc1	inactive
CC(=O)/C=C/C=C1/C2CCC(C2)C1(C)C (configuration not stated)	inactive
Cc1cccc(C)c1NC(=O)c1ccc(N)cc1	inactive
CC(=O)OC/C=C(C)/C=C/C=C(C)/C=C/C1=C(C)CCCC1(C)C	inactive
CCOC(=O)C(=O)c1csc(NC=O)n1	inactive
NS(=O)(=O)c1cc(C(=O)NN2C[C@H]3[C@H]4CCC(C4)[C@H]3C2)ccc1Cl	inactive
CC(CC(C#N)(c1ccccc1)C(C)C)N(C)C (configuration not stated)	inactive
CCOC(=O)Oc1ccc(CCNC(=O)[C@H](CCSC)NC(C)=O)cc1OC(=O)OCC	inactive
Cc1ccc(O)cc1	inactive
CC(C)C(=O)Nc1cccc(C(F)(F)F)c1	inactive
O=C(O)[C@@H](O)[C@H](O)[C@H](O)[C@@H](O)C(=O)O	inactive
CCCC(CCC)(C(=O)OCC)C(=O)OCC	inactive
COC(=O)c1c(Cl)c(Cl)c(C(=O)OC)c(Cl)c1Cl	inactive
